Bioassay records (PubChem)
Shiga inhibitor = A qHTS for Small Molecule Inhibitors of Shiga Toxin | Vero cells, Shiga toxin protein synthesis inhibition reporter | inhibition, % at 38.7 µM | AID 2315, 2010 | 290,000 tested, 9.2% active; in the data active means inhibition mostly above about 28%, no sharp cut-off; inactive means mostly below about 43%
Pf growth 96h = Primary qHTS for delayed death inhibitors of the malarial parasite plastid, 96 hour incubation. P. falciparum luciferase reporter growth, 96 h. Potency, µM (doses to about 28.7 µM), hits mostly inhibitors. 320,000 tested, 6.9% active. AID 504834, 2011
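96 h incubation, 37 C, 5% CO2, of luciferase-reporter P. falciparum-infected RBCs (2% hematocrit, 0.05% parasitemia final) with test compounds; endpoint luminescence.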
Pf growth 48h = Primary qHTS for delayed death inhibitors of the malarial parasite plastid, 48 hour incubation; 310,000 tested, 5.9% active; AID 504832, 2011; Potency, µM (top dose mostly 28.7 µM), hits mostly inhibitors; P. falciparum luciferase growth in erythrocytes, 48 h
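First compound was added to culture medium, then infected red cells at 0.1% parasitemia and 2% hematocrit (final). After incubation at 37 C under 5% CO2, luciferase detection reagent was dispensed and light output recorded.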
Cycloheximide cs = Cycloheximide Counterscreen for Small Molecule Inhibitors of Shiga Toxin. AID 2314, 2010. max response, %. cell reporter, cycloheximide protein synthesis inhibition counterscreen. 300,000 tested, 12% active; in the data active means max response mostly above about 13%, no sharp cut-off; inactive means mostly below about 14%; further: read at 38.3 µM for the half of the compounds with a filed dose
A number is an active result; n = inactive; u = inconclusive; x = no result given; + = active, no number. Hits are enriched below; roughly 21% of the tested compounds scored in any of these assays. Unless noted, the call rests on the fitted dose curve; in most records, active means well fitted inhibition curve with a large enough effect; inconclusive means small, poorly fitted or top-dose-only effect, or another doubt; inactive means no such curve, though single readings can be large or run the other way.

SMILES	Shiga inhibitor	Pf growth 96h	Pf growth 48h	Cycloheximide cs
O=C(CNS(=O)(=O)c1ccc(Br)s1)N1CCN(c2ccc(F)cc2)CC1	n	n	n	n
C=CCn1c(O)c(N=NC(=S)Nc2cccc(OC)c2)c2ccccc21	n	u	3.7µM	n
COc1ccc2oc(C(=O)Nc3nc4ccc(S(C)(=O)=O)cc4s3)c(C)c2c1	x	n	u	x
O=S(=O)(Nc1nc2c(s1)CCCC2)c1ccc(Br)cc1	n	n	n	n
C/C(=N\Nc1ccc(Cl)c(C(=O)O)c1)c1cc2ccccc2o1	+	n	n	80
CC1CC(C)CN(CC(=O)NC(c2ccccc2)c2ccccc2)C1 (stereo not drawn)	n	n	11.7µM	n
COc1cccc(NC(=O)NC2(C(F)(F)F)Oc3ccccc3O2)c1	65.9	n	u	44.5
CN1CCc2cccc(Cl)c2CC1	x	u	n	x
O=C(NCc1cccnc1)c1ccc2c(c1)N(Cc1ccccc1)CCS2	n	u	n	n
CCC(C)(C)NC(=O)C(c1ccc(OC)cc1)N(C(=O)CCC(=O)Nc1cc(C)on1)c1ccc2c(c1)OCCO2 (stereo not drawn)	n	u	u	n
CCCCc1nc2cc(C(=O)N3CCCCC3COC)ccc2o1 (stereo not drawn)	87	u	n	35
Cc1ccc(Nc2cc(C)nc3ncnn23)cc1	n	u	3.7µM	n
CSc1ccccc1NC(=O)COc1ccc(Cl)cc1	48	u	n	32
C=CCSc1nnc(-c2cc(C(C)(C)C)nn2Cc2ccc(F)cc2)n1C	n	9.3µM	13µM	n
NNc1cc([N+](=O)[O-])cc2c1C(=O)N(Cc1ccccc1)S2=O (stereo not drawn)	n	n	n	n
CCCn1c(O)c(N=NC(=O)c2ccco2)c2ccccc21	52.8	u	u	n
CC(=C\c1ccccc1)/C=C1/SC(=S)N(CCCC(=O)O)C1=O	n	u	8.3µM	n
COc1ccc(N2CC(O)=C(c3nc(-c4ccc(Br)cc4)cs3)C2=N)cc1	n	n	n	n
CCOc1ccc(NC(=O)N2CCC(C(=O)c3ccc(F)cc3)CC2)cc1	n	n	u	n
CC(OC(=O)c1cc(=O)[nH]c2ccccc12)c1ccccc1 (stereo not drawn)	70	x	n	32
COc1ccccc1C(=O)NCCC(=O)NCCC12CC3CC(CC(C3)C1)C2	n	n	n	n
O=C(CNc1ccc2ccccc2c1)N/N=C/c1ccc(C(=O)O)cc1	n	n	n	n
O=C(C1=C[C@H](c2ccccc2)C[C@H](OCCCCO)O1)N1CCN(Cc2ccc3c(c2)OCO3)CC1	n	u	u	n
Cc1ccc(N(CC(O)CN2CCCC2)S(=O)(=O)c2ccc(C)cc2)cc1 (stereo not drawn)	n	x	u	n
C=C1CCN([C@@H](C)C(=O)NCc2ccc(OC)cc2)S(=O)(=O)c2ccccc21	n	u	u	n
SMILES	Shiga inhibitor	Pf growth 96h	Pf growth 48h	Cycloheximide cs
COc1ccc(-c2ccc([C@H]3[C@H]4C=CC[C@@H](C)[C@@H]4C(=O)N3Cc3ccccc3)c(F)c2)cc1C	n	u	10.4µM	n
COc1ccc(C2(C(=O)Nc3ccc(C)c(C)c3)CCOCC2)cc1	n	n	n	n
Cc1cc(=O)[nH]c(SCC(=O)N2CCN(S(=O)(=O)c3ccccc3)C2)n1	n	n	n	n
CC1=CC(C)(C)N(C(=O)C(C)N2C(=O)c3ccccc3C2=O)c2c(C)cc(C)cc21 (stereo not drawn)	n	x	10µM	n
CN1C[C@@H]2C[C@H]1CN2c1cc2c(cc1F)c(=O)c(C(=O)O)cn2C1CC1	x	0.85µM	5.4µM	x
CC(C)(C)N(Cc1ccccc1)C(=O)COC(=O)/C=C/c1ccc2c(c1)OCO2	x	n	n	x
COc1ccc(-n2c(CCc3ccccc3)nnc2SCC(=O)c2ccc(Cl)cc2)cc1	n	u	13µM	n
COc1cc(-c2cc(OC)c3c(C)oc(C)c3c(=O)c2)ccc1O	n	3.7µM	u	n
O=C(NCc1ccccc1)C(c1ccccc1)N(Cc1cccs1)C(=O)c1cnccn1 (stereo not drawn)	n	0.26µM	n	n
O=C(CCl)NCc1c(Cl)cccc1-n1cccc1	n	12µM	10µM	n
COc1ccc(Cl)cc1C(=O)OCC(=O)c1ccc[nH]1	x	n	n	x
CN(C)C(CNC(=O)C1CCN(S(=O)(=O)c2cccc(Cl)c2Cl)CC1)c1ccccc1 (stereo not drawn)	n	u	u	n
